These results are taken from PubChem BioAssay.

The target of assay [1] is Tumor necrosis factor receptor superfamily member 10B (Homo sapiens) (UniProt O14763). Put plainly: caspase-8 TRAIL sensitization, hit retest, confirmation, cell-based, NB7+caspase-8, with/without TRAIL, luminescence panel (AID 651596). The conditions noted are these: NB7 neuroblastoma + caspase-8, TRAIL sensitization, luminescence viability, with TRAIL, mean of runs, at 10 µM, stronger effect = higher value.

Experiment in assay [2]: as above
The conditions noted are these: NB7 neuroblastoma + caspase-8, without TRAIL, luminescence viability, without TRAIL, mean of runs, at 10 µM.

Sequence of Tumor necrosis factor receptor superfamily member 10B (Homo sapiens) (O14763 whole entry, looked up): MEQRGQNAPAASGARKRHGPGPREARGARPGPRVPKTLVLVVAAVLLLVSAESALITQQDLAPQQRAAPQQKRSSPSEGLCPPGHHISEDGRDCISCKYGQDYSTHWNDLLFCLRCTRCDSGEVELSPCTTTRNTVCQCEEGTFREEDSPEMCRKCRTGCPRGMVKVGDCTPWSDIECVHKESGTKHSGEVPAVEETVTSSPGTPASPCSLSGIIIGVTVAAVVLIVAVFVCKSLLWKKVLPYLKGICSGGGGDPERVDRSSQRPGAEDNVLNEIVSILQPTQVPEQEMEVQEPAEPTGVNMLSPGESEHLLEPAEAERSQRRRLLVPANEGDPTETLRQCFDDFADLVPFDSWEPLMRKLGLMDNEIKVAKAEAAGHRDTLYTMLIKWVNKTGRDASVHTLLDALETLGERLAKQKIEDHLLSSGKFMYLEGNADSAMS

As to `O=C(Nc1ccc2[nH]ccc2c1)c1ccc(F)cc1`, the activity is 89.7% in assay [1] and 87% in assay [2].

As to `Cc1cc(-c2ccc(F)cc2)n2ncc(-c3ccccc3)c2n1`, the values for the activity in assay [1] and in assay [2] were 76.6% and 84.3%, respectively.

Take `Cc1cc(C)n(-c2ccc(C(=O)Nc3ccc(C)c(S(=O)(=O)N4CCOCC4)c3)cc2)n1`: the activity in assay [1] is 63.5%; in assay [2] it was 24.2%.

Consider `O=C(Nc1ccccc1C(=O)N/N=C/c1ccncc1)c1ccccc1`, for which the activity is 91.7% in assay [1] and 87.5% in assay [2].

On to `Cc1cccc(-n2ncc3c(N4CCOCC4)ncnc32)c1`, for which the activity in assay [1] is 85.7%; in assay [2], 88.5%.

`O=C(Nc1nc(=O)c2ccccc2s1)c1ccc(F)cc1`: the activity in assay [1] turned out to be 64.8%; in assay [2], 72.2%.

`Cc1cccnc1Nc1nc(-c2ccccn2)cs1`: the activity was 38.4% in assay [1] and 63.1% in assay [2].

For the molecule `Cc1nc2c(ccc3nc(NC(=O)c4ccc5c(c4)OCCO5)sc32)s1`, the activity was 82.8% in assay [1] and 84.3% in assay [2].

For `O=C(CCl)Nc1ccccc1C(=O)Nc1ccc2c(c1)OCO2`, the activity in assay [1] is 74.1%; in assay [2], 73.8%.

Turning to `O=C(/C=C/c1ccco1)Nc1ccc2c(c1)OCCO2`, the activity came to 71.8% in assay [1] and 65.1% in assay [2].

Turning to `Cc1ccc(OCC(=O)NC(=S)Nc2ccccn2)c(Br)c1`, the activity in assay [1] was 86.3%; in assay [2], 81.9%.

Turning to `CC(C)c1ccc(OCc2cccc(C(=O)N/N=C/c3cccnc3)c2)cc1`, the activity worked out at 47.6% in assay [1] and 45.3% in assay [2].

Consider `O=C(OCn1ncc(Cl)c(Cl)c1=O)c1ccc(C(F)(F)F)cc1`, for which the activity in assay [1] came out at 95.2%; in assay [2], 94%.

Take `COc1ccccc1NC(CC(=O)c1ccccc1)C(=O)OCC(=O)c1ccc(F)cc1` (stereo unspecified): the activity in assay [1] was 69.5%; in assay [2] it was 65.9%.

In the case of `Nc1nc(=S)c2ncn(C3OC(CO)C(O)C3O)c2[nH]1` (stereo unspecified), the values for the activity in assay [1] and in assay [2] were 9.65% and 6.78%, respectively.

Turning to `CC(C)n1c(/C=C/c2ccccc2)nc2ccccc21`, the activity in assay [1] was determined as 63.2%; in assay [2], 69.3%.

In the case of `O=C(Nc1ccc2c(c1)OCCO2)c1ccccc1`, the activity in assay [1] stood at 53.7%; in assay [2] it was 54.6%.

On to `Cc1ccc(C(=O)Nc2ccc3ncccc3c2)cc1`, for which the activity in assay [1] amounted to 93.4%; in assay [2] it was 92.9%.

Turning to `Cc1ccc(C(=O)Nc2ccc3ccccc3n2)cc1`, the activity turned out to be 58.6% in assay [1] and 58.2% in assay [2].

With `C#CC(=O)N(c1ccc(OC)cc1OC)C(C(=O)NC1CCCC1)c1cccs1` (stereo unspecified), the activity in assay [1] worked out at 99%; in assay [2], 99.6%.

As for `O=C(NCCO)c1ccc2c3n(nc2c1)-c1ccccc1CO3`, the values for the activity in assay [1] and in assay [2] were 78.9% and 78.8%, respectively.

With `CC1CCc2c(sc(/N=C/c3ccco3)c2C(N)=O)C1` (stereo unspecified), the activity was 54.1% in assay [1] and 56.5% in assay [2].

As to `O=[N+]([O-])c1ccc(-c2nc(C(Cl)Cl)c3ccccc3n2)cc1`, the results for the activity in assay [1] and in assay [2] were 56.8% and 96.3%, respectively.

Consider `COc1cc2sc3ccc(C#CC4(O)CCCCC4)cc3c(=O)c2cc1OC`, for which the activity in assay [1] and in assay [2] was 71.4% each time.

For `O=C(CCl)N1c2ccccc2CCc2ccccc21`, the values for the activity in assay [1] and in assay [2] were 99.8% and 99.7%, respectively.

In the case of `CC(C)(C)c1ccc(/C=C/C(=O)NC2=NCCS2)cc1`, the activity in assay [1] worked out at 49.7%; in assay [2] it was 41.9%.

In the case of `Cc1ccc(-c2nc(-c3ccncc3)no2)c(Cl)c1`, the activity in assay [1] was determined as 63%; in assay [2] it was 57.1%.

For the molecule `CCc1ccc(/C=N/NC(=O)c2c[nH]c3ccccc23)s1`, the activity in assay [1] turned out to be 21.7%; in assay [2], 20.4%.

With `CCOc1ccc(-c2ccc(SCC(=O)NCC3CCCO3)nn2)cc1` (stereo unspecified), the values for the activity in assay [1] and in assay [2] were 41.8% and 32.7%, respectively.

As to `c1ccc(-c2ccc(-c3nc(-c4ccccn4)no3)cc2)cc1`, the activity in assay [1] was 94%; in assay [2], 93.2%.

As to `CCOC(=O)c1sc(NC(=O)c2ccccc2)cc1C`, the values for the activity in assay [1] and in assay [2] were 59.1% and 54.5%, respectively.

For `CCS(=O)(=O)c1ncc(Cl)c(C(=O)Nc2ccc(S(=O)(=O)N(C)c3ccccc3)cc2)n1`, the activity in assay [1] is 99.2%; in assay [2], 99.7%.

In the case of `C=CCN(CC=C)c1cnn(-c2nc3ccccc3[nH]2)c(=O)c1Cl`, the activity came out at 69.6% in assay [1] and 59.7% in assay [2].

`CCOc1cccc2sc(N(CCCN(C)C)C(=O)c3ccc(S(=O)(=O)N4CCc5ccccc5C4)cc3)nc12`: the activity stood at 55.9% in assay [1] and 73.7% in assay [2].

Regarding `C#CCN(C[C@@H]1[C@@H](OC(=O)NCC2CCCCC2)[C@@H](OC(=O)NCC2CCCCC2)Cn2c(=O)ccc(=O)n21)S(=O)(=O)c1ccc(C)cc1`, the activity in assay [1] worked out at 97.7%; in assay [2], 98.3%.

With `COc1ccc2nc(-c3ccc(F)cc3)sc2c1`, the activity in assay [1] amounted to 68.2%; in assay [2] it was 65.7%.

Turning to `Nc1nc(=S)c2ncn([C@@H]3O[C@H](CO)[C@@H](O)[C@H]3O)c2[nH]1`, the figures for the activity in assay [1] and in assay [2] were 70.6% and 73.5%, respectively.

With `COC(=O)c1sc(NC(=S)NC(=O)c2ccccc2C)nc1C`, the activity in assay [1] came to 58%; in assay [2], 61.3%.

In the case of `CC(=O)Oc1ccc(/C=C/c2nc3ccccc3c(=O)o2)cc1`, the activity in assay [1] stood at 80.2%; in assay [2], 75.2%.

`Cc1nc2nc(C)n(CCN3CCOCC3)c(=O)c2c(-c2cccc([N+](=O)[O-])c2)c1C(=O)CCCCCCCCCCN1CCC(c2ccccc2)(c2ccccc2)CC1`: the activity was 92.6% in assay [1] and 89.9% in assay [2].

As to `O=C(Cn1ncc(Cl)c(Cl)c1=O)c1ccc(Cl)cc1`, the activity in assay [1] was determined as 99.7%; in assay [2] it was 99.6%.

With `Cc1cc(C(=O)CSc2nnc(N)s2)c(C)n1Cc1cccs1`, the figures for the activity in assay [1] and in assay [2] were 72.5% and 77.5%, respectively.

`COc1ccc(CC(=O)Nc2cccc(-c3nnc(-c4ccccc4)o3)c2)cc1OC`: the activity in assay [1] turned out to be 78.9%; in assay [2], 59.8%.
